A selection: hits, their analogues and other compounds. The true share with any hit is near 0.77%.
Vif-APOBEC3G blk = Vif-A3G binding inhibition; Q9HC16; HeLa A3G-eYFP + Vif (tagged APOBEC3G with the HIV-1 protein that degrades it), YFP fluorescence, overnight; Potency, µM (doses to about 46.1 µM), without a hit: at the top dose activity, negative = active, hits mostly inhibitors; 410,000 tested, 0.076% active; AID 602310; further: potency means the concentration at half of the fitted maximal effect; on the % scale 0 is the no-effect control and ±100 the full control effect; nearly all actives have a fitted effect of over 60% in size
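HeLa cells stably expressing Vif and C-terminally eYFP-tagged A3G, seeded overnight at 37 deg C, then exposed to compound by pintool overnight at 37 deg C. Rise in yellow fluorescence (Ex 488/Em 500-530, Acumen) marks blocked Vif-driven A3G degradation.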
RGS12 GoLoco inh = inhibitors of human Gai1-RGS12 GoLoco interaction (red fluorophore). P63096. Gai1:RGS12 GoLoco peptide FP, rhodamine, 10 min. Potency, µM (top dose mostly 61.6 µM), for inactives: at the highest dose activity, negative = inhibition, hits mostly inhibitors. 230,000 tested, 0.44% active. AID 880; active means well fitted inhibition curve with a large enough effect, not every such curve was filed as active; inactive means no such curve, though single readings can be large or run the other way; further: potency means the concentration at half of the fitted maximal effect; on the % scale 0 is the no-effect control and ±100 the full control effect; nearly all actives have a fitted effect of over 30% in size
KAT2A inh = GCN5L2 (KAT2A) acetyltransferase inhibition; 390,000 tested, 0.21% active; AID 504327; Potency, µM (titrated, usually from 58.9 µM), without a hit: at the highest dose activity change, negative = inhibition, hits mostly inhibitors; GCN5L2 HAT assay, ThioGlo1 CoA-SH fluorescence; further: potency means the concentration at half of the fitted maximal effect; on the % scale 0 is the no-effect control and ±100 the full control effect
Target sequence (Q92830 whole entry, looked up): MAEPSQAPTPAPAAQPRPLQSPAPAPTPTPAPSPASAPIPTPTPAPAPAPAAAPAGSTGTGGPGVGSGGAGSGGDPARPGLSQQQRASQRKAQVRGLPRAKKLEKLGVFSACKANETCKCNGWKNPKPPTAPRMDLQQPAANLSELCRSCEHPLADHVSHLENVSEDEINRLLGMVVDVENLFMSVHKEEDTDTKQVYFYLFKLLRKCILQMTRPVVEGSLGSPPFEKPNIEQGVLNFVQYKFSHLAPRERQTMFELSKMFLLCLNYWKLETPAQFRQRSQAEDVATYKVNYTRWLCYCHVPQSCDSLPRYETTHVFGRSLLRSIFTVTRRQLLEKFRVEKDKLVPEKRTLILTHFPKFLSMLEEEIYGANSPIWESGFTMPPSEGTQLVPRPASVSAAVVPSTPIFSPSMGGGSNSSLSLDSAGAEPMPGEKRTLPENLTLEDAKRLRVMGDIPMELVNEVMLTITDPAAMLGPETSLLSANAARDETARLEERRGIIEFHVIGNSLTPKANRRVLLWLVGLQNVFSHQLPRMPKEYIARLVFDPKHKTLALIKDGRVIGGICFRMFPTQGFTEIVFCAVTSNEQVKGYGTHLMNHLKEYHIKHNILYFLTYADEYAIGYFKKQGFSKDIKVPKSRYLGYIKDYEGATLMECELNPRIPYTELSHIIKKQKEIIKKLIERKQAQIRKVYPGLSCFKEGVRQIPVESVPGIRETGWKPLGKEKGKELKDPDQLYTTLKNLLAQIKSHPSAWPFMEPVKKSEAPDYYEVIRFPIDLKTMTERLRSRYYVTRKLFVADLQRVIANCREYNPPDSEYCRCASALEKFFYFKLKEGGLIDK
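Fluorescence readout, Ex340nm/Em540nm: ThioGlo1 (50uM final) reacts with free CoA thiol released as 20nM GCN5L2 acetylates H3(1-25) peptide (75uM) using acetyl-CoA (70uM). Compound and enzyme sat 15 min beforehand; 20 min room-temperature reaction.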
IL-2 act = activators of IL-2 | IL-2 activation reporter assay, cell-based qHTS; stimulated with anti-CD3/CD4/CD28 beads; in transgenic mouse T cells | activation, % (series mostly up to about 46 µM) | 360,000 tested, 0.065% active | AID 652025; in the data active means activation above about 50%; inconclusive means mostly about 30% to 49%; further: 0% is about no effect
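Unstimulated transgenic mouse T cells preincubated 60 min with compound, then stimulated with anti-CD3/anti-CD4-coated beads plus anti-CD28 for 18 h at 37 degrees C. IL-2 response read as EGFP and DsRed fluorescence by plate cytometry.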
Vif-A3F inh = blocks the Vif interaction with APOBEC3F. 390,000 tested, 0.2% active. AID 602313. Potency, µM (top dose mostly 46.1 µM), for inactives: at the highest dose activity, negative = active. HeLa A3F-eYFP + Vif (tagged APOBEC3F with the HIV-1 protein that degrades it), YFP fluorescence increase; further: potency means the concentration at half of the fitted maximal effect; % of control where 0% means no effect; nearly all actives have a fitted effect of over 65% in size
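HeLa cells stably expressing A3F-eYFP plus Vif, plated and incubated overnight at 37 deg C, then exposed to compounds overnight at 37 deg C. Blocked degradation read as raised yellow fluorescence (Ex 488/Em 500-530).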
PKM2 activator = activators of human pyruvate kinase M2; P14618; purified PKM2, Kinase-Glo ATP luminescence, activation; response scale: 0% is enzyme alone, no compound; Potency, µM (doses to about 57.5 µM), for the others: at the highest dose activation, usual class: activators; 260,000 tested, 0.34% active; further: potency means the concentration at half of the fitted maximal effect; on the % scale 0 is the no-effect control and ±100 the full control effect; nearly all actives have a fitted effect of over 55% in size
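Purified hPK-M2 (>95%) run at intermediate activity with 0.1 mM ADP and 0.5 mM PEP in 50 mM imidazole pH 7.2, KCl, MgCl2; 1 h room temperature. ATP formed read by Kinase-Glo luminescence; normalized to uninhibited and no-enzyme controls.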
Active calls of the source: *; ? = inconclusive; · = no result given; ! = repeats disagree; [ ] = remark or other dose. Unless noted, the call rests on the fitted dose curve; in most records, active means well fitted curve in the direction sought with a large enough effect; inconclusive means small, poorly fitted or top-dose-only effect, or another doubt; inactive means no such curve, though single readings can be large; an effect the other way counts as inactive or inconclusive.

SMILES | Vif-APOBEC3G blk | RGS12 GoLoco inh | KAT2A inh | IL-2 act | Vif-A3F inh | PKM2 activator
O=[N+]([O-])c1cc(O)c2ncccc2c1 | 11µM* | 11% | -1% | -6 | -4% | ?
CCc1ccc(C2=NN(CCC(=O)NC3CCCCCC3)C(=O)CC2)cc1 | 0% | · | -16% | -1 | -2% | ·
O=C(CCC(=O)c1ccccc1)Nc1ccccc1 | -1% | · | · | -1 | ? | ·
CC(C)C[C@H](N)c1nnc(S(=O)(=O)Cc2ccc(F)cc2)o1 | -28% | -25% | -17% | -1 | 1% | 10µM*
COc1cc(/C=C(/C#N)c2nc3ccccc3[nH]2)ccc1OCC(=O)Nc1ccccc1C | -12% | 8% | 25% | -1 | -19% | 1%
Cc1ccc2nsnc2c1NC(=O)CCl | -13% | 2% | 1% | 0 | -2% | -1%
Cc1sc(-c2cc3c([nH]c2=O)CC(c2ccccc2)CC3=O)nc1-c1ccc(Cl)cc1 (centres undefined) | 10µM* | · | -6% | · | 13µM* | ·
Cc1ccc(CNC(=O)c2c[nH]n3c(=O)c(Cc4ccc(F)cc4Cl)c(C)nc23)cc1 | -7% | · | 35µM* | · | 1% | ·
NC(=O)C1CCN(S(=O)(=O)c2ccc3c(c2)OCCO3)CC1 | 4% | 6% | -2% | 0 | -2% | 15%
O=C1ON=C(c2ccccc2)/C1=C/c1ccc(O)cc1 | ? | · | -29% | -1 | -13% | 1%[11.5 µM]
Cn1c(CO)nc2cc(N)ccc21 | -1% | · | -12% | -4 | 3% | 6%
Cc1cc2c(cc1S(=O)(=O)NCc1ccccc1)OCC(=O)N2 | -2% | · | 25µM*! | -3 | 3% | 15%
Cc1c(Cl)cccc1NC(=O)Cn1cccc1 | -1% | 10% | -6% | -1 | 2% | -3%
CCC(=O)N1CC2(c3ccccc3)CN(C(=O)CC)CC(c3ccccc3)(C1)C2=O | -11% | 13% | -5% | -1 | -6% | 0%
N#CC1=C(S)N(c2ccc(F)cc2)C2(CCCCC2)NC1=O | 9% | -3% | 13% | -2 | 11µM* | -3%
Cc1c(N(C)CS(=O)(=O)O)c(=O)n(-c2ccccc2)n1C | 1% | 28µM*! | 23% | 0 | 7% | ·
CN1C(=O)/C(=C/c2ccccc2OCc2ccc(F)cc2)N(C)C1=S | -3% | -6% | 48% | -4 | 3.5µM* | -2%
Cc1coc2c1C(=O)C(=O)c1c-2ccc2c1CCCC2(C)C | -1% | 4% | 28µM* | -2 | -8% | 1%
Cc1cc(C)n2cc(CSc3nnnn3-c3ccccc3C)nc2n1 | 0% | 5% | -1% | -3 | 5% | 14µM*
Cc1cc(O)ccc1N=Cc1c(C(F)(F)F)[nH][nH]c1=O | 0% | 7.1µM* | -7% | -1 | -25% | -3%
COc1cccc(-c2nnc(SCC(=O)NCc3ccc4c(c3)OCO4)n2Cc2ccco2)c1 | -3% | 14% | 40µM* | 1 | 11% | 11%
COc1cc(/C=C2/SC(=Nc3ccc(O)cc3)NC2=O)ccc1O | ? | 24% | -8% | 11 | 25µM* | ?
OC(COCC1COc2ccccc2O1)CN1CCN(c2ccccc2)CC1 (centres undefined) | 0% | -1% | -4% | 0 | -6% | -3%
CCOc1ccc(N(C)c2ccc(/C=C3/SC(=S)NC3=O)cc2)cc1 | ? | · | -23% | 4 | ? | -2%[11.5 µM]
CCCCn1c(NC(=O)c2ccccc2)c(C#N)c2nc3ccccc3nc21 | ? | · | ? | 2 | ? | 3%
CC(=O)N(C[C@@H](O)CO)c1c(I)c(C(=O)NC[C@@H](O)CO)c(I)c(C(=O)NC[C@@H](O)CO)c1I | · | 9%[21.6 µM] | 10µM* | · | · | ·
